In PubChem BioAssay AID686970 (National Center for Advancing Translational Sciences (NCATS), 2013):
Hit rate of the full screen: of about 360,000 compounds, about 6,000 (1.7%) were called active. Inconclusive results (about 8%) are left out. The call rests on the fitted dose curve; in most records, active means well fitted cell-killing curve with a large enough effect; inconclusive means small, poorly fitted or top-dose-only effect, or effect the other way; inactive means flat fitted curve, though single readings scatter. What follows is part of a selection rich in actives, with near analogues and random picks from the rest.

Test: qHTS for induction of synthetic lethality in tumor cells producing 2HG: qHTS for the HT-1080-NT fibrosarcoma cell line;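 further: NT is the 2HG producing partner of a matched IDH1 knockdown line; nearly all actives have a fitted effect of over 55% in size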;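 on activity, negative = less viability: 0% = DMSO-treated cells and -100% = media-only wells without cells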
Settings: HT-1080-NT fibrosarcoma viability, CellTiter-Glo ATP luminescence, 48 h; series mostly up to 46.1 µM; activity, negative = less viability: at the top concentration
Procedure, shortened: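 Viability of the 2HG-overproducing fibrosarcoma line after 48 hours of compound exposure at 37 degrees C was determined by luminescence with CellTiter-Glo, and concentration-effect curves were then fitted and categorized.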
Potency means the concentration at half of the fitted maximal effect.

Compound | activity, negative = less viability | Potency
Cc1cccc(CN2CCC(CNC(=O)Nc3ccc(F)c(Cl)c3)CC2)c1 | – | 16.4 µM (active)
Cc1cc(C)nc(SCc2ccccc2C#N)n1 | -13.3% (inactive) | –
CCc1nnc(NC(=O)c2cc(S(=O)(=O)N3CCCCC3)ccc2C)s1 | 4.89% (inactive) | –
Cc1ccc(S(=O)(=O)N(Cc2cccc([N+](=O)[O-])c2)C(=O)N2CCN(C)CC2)cc1 | -5.22% (inactive) | –
COc1ccc(CCNC(=O)c2c(C)nn(-c3ccccc3)c2Cl)cc1 | -8.7% (inactive) | –
Cc1ccc(Oc2cnn(-c3ccccc3)c(=O)c2Br)cc1 | -17.5% (inactive) | –
C[C@H]1CN([C@@H](C)CO)C(=O)CCCn2cc(nn2)CO[C@@H]1CN(C)S(=O)(=O)c1cccs1 | 3.92% (inactive) | –
O=c1[nH]c2ccccc2n1C1CCN(CCOc2ccccc2)CC1 | -14.8% (inactive) | –
O=C(CNC(=O)N1CC(=O)Nc2ccccc21)Nc1ccc(Br)cc1F | 2.75% (inactive) | –
CCCCOC(=O)Nc1nnc(CC(=O)NCc2ccccc2)s1 | – | 4.11 µM (active)
COc1ccc(C(O)c2nc(-c3ccc4c(c3)OCO4)cs2)cc1 (stereo not given) | 4.1% (inactive) | –
Cc1nc2c(OCc3ccc(Cl)cc3Cl)cccn2c1N(C)CC1CC1 | – | 13 µM (active)
O=C(Nc1nnc(S(=O)(=O)N2CCCCCC2)s1)c1cccc(Br)c1 | – | 23.1 µM (active)
CCNC(=O)c1cc2c(c(-c3cccc(-c4cncnc4)c3)n1)[C@H](CCO)N(C(C)=O)C2 | -4.1% (inactive) | –
O=C(N/N=C/c1ccccc1O)C1CCCC1 | -15.5% (inactive) | –
CCOc1cccc(-n2nnnc2-c2ccc(OC)cc2)c1 | – | 5.8 µM (active)
CCc1nc(C)cn1S(=O)(=O)c1cc(OC)c(C)cc1C | -3.6% (inactive) | –
CCC1(CC)Cc2ccccc2-c2nc(CCl)[nH]c(=O)c21 | -27.6% (inactive) | –
COc1ccc(C(O)c2nc(-c3ccc(OC)nc3)cs2)cc1 (stereo not given) | 1.33% (inactive) | –
Cc1ccc(S(=O)(=O)N2CCC(=O)N([C@H](COCc3ccccc3)C(C)C)CC2)cc1 | 9.52% (inactive) | –

Compound | activity, negative = less viability | Potency
C[C@H]1CN([C@@H](C)CO)C(=O)c2cc(Br)cnc2O[C@H]1CN(C)S(=O)(=O)c1cccs1 | 5.18% (inactive) | –
CS(=O)(=O)c1cccc(-c2ccc3nncn3c2)c1 | 19% (inactive) | –
O=C(O)c1ccc(NC(=O)c2ccc(COc3ccc(Cl)cc3)o2)cc1 | -28.6% (inactive) | –
C=CCNc1cnn(-c2ccc(C)cc2)c(=O)c1Cl | 14.9% (inactive) | –
O=S1(=O)CC(N2CCN(Cc3ccccc3F)CC2)CN1Cc1cn(Cc2ccccc2)nn1 (stereo not given) | 8.96% (inactive) | –
CC(=O)Nc1ccc(S(=O)(=O)N(C)c2nc3ccccc3nc2Cl)cc1 | -0.551% (inactive) | –
CCOC(=O)/C(=N\Nc1cc(Cl)ccc1Cl)N1CCN(C)CC1 | – | 16.4 µM (active)
Clc1ccc(-c2cccc3nccn23)cc1 | 36.5% (inactive) | –
CC(=O)NC(c1cccc(F)c1)c1nc(-c2cccc(F)c2)cs1 (stereo not given) | 1.42% (inactive) | –
Cc1cc2nc(-c3ccc(F)cc3)c(Cc3ccsc3)n2c(C)c1Br | -22.5% (inactive) | –
CC(Nc1nc(C(F)(F)F)nc2ccccc12)c1cccs1 (stereo not given) | – | 20.6 µM (active)
COC(=O)[C@]12CCCCC=C1N(Cc1ccco1)C(=O)[C@H](CC(=O)NCC1CCCCC1)C2 | 17.1% (inactive) | –
CCOC(=O)N1CCN(C(=O)C[C@@H]2C[C@@]3(C(=O)OC)CCCCC=C3N(CCC3=CCCCC3)C2=O)CC1 | -17.7% (inactive) | –
O=S1(=O)CC(N2CCN(c3ccccn3)CC2)CN1Cc1ccc(F)cc1 (stereo not given) | 4.82% (inactive) | –
Cc1ccc(OCC(=O)OC(C)CN(C)Cc2ccccc2)cc1 (stereo not given) | 1.64% (inactive) | –
CC1(C(=O)NS(=O)(=O)c2ccccc2Cl)CCN1C(=O)c1cccc(F)c1 (stereo not given) | 16.3% (inactive) | –
O=C(Nc1cccc(-c2cccc(Cl)c2)c1)C1CCN(C2CCC2)CC1 | – | 25.9 µM (active)
Cc1cc(NC(=O)CCC(=O)N(CC(=O)NC2CCCC2)c2ccc(F)cc2)no1 | 11.2% (inactive) | –
COc1ccc(CN2CCCC(CNC(=O)c3ccc(F)cc3)C2)cc1OC (stereo not given) | 4.21% (inactive) | –
COc1cc2c(=O)n(C)c3ccccc3c2cc1OC | 4.63% (inactive) | –

Compound | activity, negative = less viability | Potency
COc1ccc(C(CC(=O)Nc2ccc(C)cc2)NC(=O)C(F)(F)F)cc1 (stereo not given) | 1.15% (inactive) | –
Cc1ccccc1S(=O)(=O)NC(=O)C1(C)CCN1C(=O)C1(c2ccc(Cl)cc2)CC1 (stereo not given) | 0.791% (inactive) | –
CCc1nc2c(OCCOc3ccccc3)cccn2c1N(C)C(=O)c1ccc(OC)cc1 | 0.153% (inactive) | –
O=C(CCCN1C(=O)C(c2ccccc2)Oc2cccnc21)Nc1ccccc1Br (stereo not given) | -2.47% (inactive) | –
COc1ccc2oc(=O)cc(-c3cc4ccccc4o3)c2c1 | -5.9% (inactive) | –
CCc1nc2c(OCCOc3ccc(F)cc3)cccn2c1N(C)C(=O)c1ccccc1F | -10.6% (inactive) | –
O=C(NCc1cccnc1)c1ccc2nc([C@@H]3O[C@H](CO)[C@H](O)[C@H](O)[C@H]3O)[nH]c2c1 | 28.8% (inactive) | –
COc1ccccc1CNc1nc(Nc2ccccc2Cl)c2sccc2n1 | -7.83% (inactive) | –
Cc1nnsc1S(=O)(=O)Cc1ccccc1Cl | 6.73% (inactive) | –
CN(C)C(CNC(=O)Cc1ccc([N+](=O)[O-])cc1)c1ccccc1 (stereo not given) | -3.4% (inactive) | –
COc1ccc(COC[C@H](CC(C)C)N2CCN(C(=O)c3cccc(C(F)(F)F)c3)CCC2=O)cc1 | -27.2% (inactive) | –
NC(c1ccccc1)c1csc(NC(=O)Nc2cccc(C(F)(F)F)c2)n1 (stereo not given) | – | 18.4 µM (active)
NC1=CC(=O)C(=O)c2cccnc21 | – | 25.9 µM (active)
CCOC(=O)c1cc2cc(OC)ccc2n1C1CCN(C)CC1 | -25.5% (inactive) | –
CC(=O)Nc1cnc(-c2ccc(O)cc2C)cn1 | 11.8% (inactive) | –
COc1cccc(NC(=O)Nc2ccc(F)cc2)c1 | 9.18% (inactive) | –
CCC(C(=O)OCC(=O)Nc1c(Cl)cc(Cl)cc1Cl)c1ccccc1 (stereo not given) | -5.96% (inactive) | –
CCCNC(=O)C[C@@H]1CC[C@@H]2[C@H](COC[C@H](O)CN2C(=O)c2cc(Cl)cc(Cl)c2)O1 | 10.8% (inactive) | –
CCCC(=O)N1CCC1(C)C(=O)NCc1ccc(C(C)C)cc1 (stereo not given) | 3.57% (inactive) | –
Cc1cc(NC(=O)/C=C/C(=O)N(c2ccccc2C)C(C(=O)NC2CCCC2)c2ccc(F)cc2)no1 (stereo not given) | – | 11.2 µM (active)
